Values joined by “and” are separate entries in the source; they are usually repeats but may differ in a detail not shown here. Equal values may be shown once. Out of some 290,000 compounds screened, about 3,000 (1%) were called active. The rule behind the calls is not given here. The full list was thinned out, with actives kept by preference.
Molecular target: Polyadenylate-binding protein 1 (Homo sapiens) (UniProt P11940)
Experiment: blockers of PABP interaction with poly(A) – biochemical, fluorescence polarization, uHTS, primary screen (AID 2014);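 note: calls also rest on retests at 20 µM and on dose response follow-up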
Settings: PABP-poly(A) RNA binding, stronger effect = higher value

Chain of Polyadenylate-binding protein 1 (Homo sapiens) (P11940 whole entry, looked up): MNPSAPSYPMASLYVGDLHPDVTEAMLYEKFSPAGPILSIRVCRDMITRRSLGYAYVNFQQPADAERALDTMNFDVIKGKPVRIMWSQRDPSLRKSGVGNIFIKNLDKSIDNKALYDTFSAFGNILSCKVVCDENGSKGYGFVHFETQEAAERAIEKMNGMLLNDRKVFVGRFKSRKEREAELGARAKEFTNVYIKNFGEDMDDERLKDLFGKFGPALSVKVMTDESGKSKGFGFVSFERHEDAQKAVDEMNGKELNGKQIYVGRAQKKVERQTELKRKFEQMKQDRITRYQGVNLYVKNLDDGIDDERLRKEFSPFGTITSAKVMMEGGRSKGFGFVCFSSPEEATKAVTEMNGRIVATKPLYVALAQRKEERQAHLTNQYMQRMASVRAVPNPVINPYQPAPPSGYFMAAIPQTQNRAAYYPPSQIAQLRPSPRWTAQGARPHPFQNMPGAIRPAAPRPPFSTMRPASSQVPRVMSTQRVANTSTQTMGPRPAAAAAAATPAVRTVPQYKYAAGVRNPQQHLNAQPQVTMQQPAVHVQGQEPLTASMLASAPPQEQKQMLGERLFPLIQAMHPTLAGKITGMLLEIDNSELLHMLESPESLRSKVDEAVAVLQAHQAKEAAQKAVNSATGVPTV

Compound | inhibition (at 35 µM) | inhibition (confirmation repeats, at 20 µM) [%]
COc1ccc(CN2CCCC(CNC(=O)c3ccc(F)cc3)C2)cc1OC (centres undefined) | 79.6% (active) | 74.7
COc1ccc(-c2nn(-c3ccccc3)cc2/C=C2/SC(=S)N(CCCC(=O)O)C2=O)c(C)c1 | 4.8% (inactive) | –
COc1ccc(-c2oc3ncnc(NCCCO)c3c2-c2ccc(OC)cc2)cc1 | 7.6% (inactive) | –
O=C1OC(/C=C/c2ccccc2)=NC/1=C/c1ccco1 | 16.6% (inactive) | 5.2
CC(C)=N/N=C1/NC(=O)C(Cc2ccccc2)S1 (centres undefined) | 4.2% (inactive) | –
CC(C)(C)C1C/C(=C/c2ccco2)C(=O)/C(=C/c2ccco2)C1 (centres undefined) | -1.8% (active) | 53.3
CN1CCc2nc(SC(C(=O)O)c3ccccc3)c(C#N)c(-c3cccs3)c2C1 (centres undefined) | 68.1% (active) | –
C/C(=N\NC(=O)CC(C)C)c1c(C(F)(F)F)[nH]n(-c2nc3ccccc3s2)c1=O | -1.1% (inactive) | –
CN(C)CCCn1c(=O)n(Cc2ccccc2)c(=O)c2c3c(sc21)CCCCC3 | -5.5% (inactive) | –
O=C(CCCN1C(=O)/C(=C/c2ccccc2)SC1=S)Nc1ccc(O)cc1 | -7.7% (inactive) | –
Cc1ccc(NC(=O)CCN2C(=O)c3ccccc3C2=O)cc1C | -7.2% (inactive) | –
CC1CCCCC1NC(=O)CCS(=O)(=O)c1ccc2c(c1)NC(=O)CO2 (centres undefined) | 3.9% (inactive) | –
CC(C)[C@@H](C(=O)O)N(Cc1cccc(CN([C@H](C(=O)O)C(C)C)S(C)(=O)=O)c1)S(C)(=O)=O | 4.8% (inactive) | –
Cc1nnc(N(Cc2ccco2)C(=O)c2ccno2)s1 | 68.4% (active) | –
COc1cccc(S(=O)(=O)NCc2ccc(C(=O)NCc3ccccn3)cc2)c1 | 1.8% (inactive) | –
CC(=O)c1cnc(SCC(=O)O)nc1C | 54.3% (active) | 68.8
COc1ccc([N+](=O)[O-])cc1N(CC(=O)Nc1ccccc1C(=O)N1CCOCC1)S(C)(=O)=O | -5.6% (inactive) | –
CCCN(c1ccc(C)cc1)c1nc(=O)c2cccnc2s1 | 71.4% (active) | –
Cc1cc(Cl)c2oc(C(=O)N3CCC(O)(c4ccccc4)CC3)c(C)c2c1 | 3.6% (inactive) | –
Nc1nc(-c2ccccc2)cc(-c2ccccc2)n1 | 9.3% (inactive) | –
COc1ccc(NC(=O)C(CC(C)C)NC(=O)C2CCC(C)CC2)cc1 (centres undefined) | -2.9% (inactive) | –
CCCCCCn1cc(C(=O)O)c(=O)c2cc(F)c(N3CCCCC3)cc21 | -0.7% (inactive) | –
O=C(COC(=O)CCC(=O)c1cccs1)NCc1ccco1 | 35.9% (inactive) | 32.9
Cc1nc2nc(SCC(=O)NCc3ccco3)nn2c(C)c1Cc1ccccc1 | 10.6% (inactive) | –

Compound | inhibition (at 35 µM) | inhibition (confirmation repeats, at 20 µM) [%]
COc1ccc(CNC(=O)C(=O)NCC2OCCN2C(=O)c2ccc(OC)cc2)cc1 (centres undefined) | -1% (inactive) | –
Cc1cc(C)c2c3c(sc2n1)C(c1ccccc1)C(C#N)=C(N)O3 (centres undefined) | 120% (active) | 63.8
NS(=O)(=O)c1ccc(NC(=S)N2CCCC2)cc1 | 28.2% (active) | 50.5
COc1ccc(N=C(C)c2sc3ccccc3c2O)cc1 | -3.8% (inactive) | –
CC(=O)c1ccccc1OCc1ccc(C(=O)c2ccccc2)cc1 | 0.6% (inactive) | –
COc1ccc(C(=O)NCCSc2ccccc2C)cc1 | 1.1% (inactive) | –
O=C(O)c1ccc(OCC2CCCO2)cc1 (centres undefined) | 6.4% (inactive) | –
CC1=C(C(=O)OCC2CCCCC2)C(c2ccc(F)cc2)NC(=O)N1 (centres undefined) | 0.3% (inactive) | –
Cc1cccc(NC(=O)Cc2ccc(Br)cc2)n1 | -9.8% (inactive) | –
CCN(CC)c1ccc(/C=N/Nc2nc(C)cc(C)n2)c(O)c1 | 16.6% (active) | 67.4
O=C(NCCc1nnc2ccc(SCC(=O)N3CCOCC3)nn12)c1ccccc1 | 6.6% (inactive) | –
CCOc1ccccc1NC(=O)Cc1cccs1 | 4.2% (inactive) | –
COC(=O)CCCC1=CC2=C(c3ccccc3)C(=O)C(C)(OC(=O)C3CCCC3)C(=O)C2=CN1c1ccc(OC)cc1 (centres undefined) | 12.6% (inactive) | –
O=C(N/N=C/c1c(Cl)[nH]c2ccccc12)c1sc2ccccc2c1Cl | -2.8% (inactive) | –
COc1ccc(CNC(=O)CN(Cc2ccccc2Cl)C(=O)c2csnn2)cc1 | 4.9% (inactive) | –
Cc1cc(C)c2c(-c3ccc(F)cc3)c(C#N)c(=O)n(C)c2n1 | -5.1% (inactive) | –
CCCC1=Nc2cc(C(=O)NCCN3CCCC3)ccc2Sc2ccccc21 | -16.5% (inactive) | –
CCOC(=O)[C@@H]1[C@H]2COc3cc(OC)ccc3[C@@H]2N2C(=O)N(c3cccc(C)c3)C(=O)[C@@]12C | 7.6% (inactive) | –
COC(=O)c1ccc(N2CCOCC2)c(NC(=O)c2ccc3c(c2)OCCO3)c1 | 4.7% (inactive) | –
CN1CCCC(OC(=O)COc2ccc(Br)cc2)C1 (centres undefined) | 0.4% (active) | 55
CN(C(=O)CN1C(=O)S/C(=C\c2ccccc2F)C1=O)C1CCS(=O)(=O)C1 (centres undefined) | 11.1% (inactive) | –
Cc1cccc(-c2c(NC(=O)c3ccco3)oc3ccc(Cl)cc3c2=O)c1 | -6.1% (inactive) | –
COCCN1C(=O)N(c2ccc(Cl)cc2)C(=O)C1CC(=O)Nc1cc(OC)cc(OC)c1 (centres undefined) | -6.1% (inactive) | –
CCOC(=O)C(Cc1ccccc1)NC(=O)CCC(=O)c1ccc(OC)cc1 (centres undefined) | -2.7% (inactive) | –

Compound | inhibition (at 35 µM) | inhibition (confirmation repeats, at 20 µM) [%]
O=C(c1ccc(S(=O)(=O)N2CCOCC2)cc1)N1CCN(c2ccccc2)CC1 | 3.8% (inactive) | –
CC(C)(C)NC(=O)CSc1nnc(NC(=O)CCc2ccccc2)s1 | -1.7% (inactive) | –
CN1C(=O)/C(=C/c2ccco2)SC1=Nc1cccc(C(=O)O)c1 | -1.6% (active) | 78.4
Clc1ccc(CN2CCCCCC2)cc1Cl | 17.8% (inactive) | –
COc1ccc(CC(NC(C)=O)C(=O)NC2CCN(C(=O)c3ccc(Cl)cc3)CC2)cc1 (centres undefined) | 3.2% (inactive) | –
N#CC1=C(N)Oc2c(ccc3cccnc23)C1c1ccncc1 (centres undefined) | 10.6% (inactive) | –
CCC1S/C(=N/N=C/c2ccco2)NC1=O (centres undefined) | -11% (inactive) | –
COc1ccc(Nc2ccc([N+](=O)[O-])cn2)cn1 | 39.7% (active) | 54
O=C(Nc1ncc2c(n1)CC(c1ccco1)CC2=O)c1ccc(Cl)cc1 (centres undefined) | 65.9% (active) | –
CC(C)(C)C(=O)OCc1nc(-c2ccc(O)c(O)c2)cs1 | 10% (inactive) | –
CCN1C(=O)/C(=c2\s/c(=C3\Sc4ccccc4N3C)c(=O)n2C)N(C)C1=S | -6.7% (inactive) | –
O=C(CN1CCC(O)(c2cccc(C(F)(F)F)c2)CC1)NCCc1ccccc1 | -5% (inactive) | –
CCOC(=O)/C=c1\s/c(=C\c2ccccc2OC)c(=O)n1CC(=O)N1CCOCC1 | 7.9% (inactive) | –
NC(=O)c1sc2nc3c(c(-c4ccccc4)c2c1N)CCC3 | -3.5% (inactive) | –
CC(C)(C)C1CCC(C(=O)NCC(c2cccs2)N2CCOCC2)CC1 (centres undefined) | 15.6% (inactive) | –
COc1ccc(CCNC(=O)c2ccccc2OCc2ccccc2)cc1 | -3.4% (inactive) | –
CN1C(=O)/C(=C\c2ccc(-c3ccccc3)o2)SC1=S | 19.8% (inactive) | –
Cc1ccc(S(=O)(=O)N2CC(C)N(S(C)(=O)=O)C2)cc1 (centres undefined) | 2% (inactive) | –
Cc1cccnc1CC(C)NC(=O)c1cc(COc2cncc(Cl)c2)on1 (centres undefined) | -0.2% (inactive) | –
COc1ccc(NC(=O)/C(C#N)=C\c2cc(OC)c(OCc3ccc(C(=O)O)cc3)cc2Br)cc1 | 7.9% (inactive) | –
CC(Cc1ccccc1)C(=O)N(C)Cc1ccccc1 (centres undefined) | 2% (inactive) | –
C=CCN1C=C2C(=O)C(C)(OC(=O)CCc3ccccc3)C(=O)C=C2C=C1c1ccc(C#N)cc1 (centres undefined) | 38.3% (active) | 80.1
O=C(NCc1ccccn1)c1cc(Br)ccc1Cl | 0.7% (inactive) | –
Fc1ccccc1CNC(=S)Nc1ccc(Cl)cc1 | 59.1% (active) | 83

Compound | inhibition (at 35 µM) | inhibition (confirmation repeats, at 20 µM) [%]
O=C(NCCN1CCOCC1)c1ccc(/C=C2\Sc3ccccc3N(Cc3ccc(F)cc3)C2=O)cc1 | -1.5% (inactive) | –
Nc1nnn(CC(=O)N/N=C/c2ccc(O)cc2)n1 | 15.3% (inactive) | –
CC(=O)NS(=O)(=O)c1ccccc1 | 8.1% (inactive) | –
COc1cccc(N(C(=O)CNC(=O)c2ccco2)C(C(=O)NC2CCCCC2)c2cccnc2)c1 (centres undefined) | 10.1% (inactive) | –
COc1ccc(C(CNC(=O)COc2ccc([N+](=O)[O-])cc2)N2CCCCC2)cc1 (centres undefined) | 1% (inactive) | –
Cc1cc2c(cc1C)[n+](C)cn2CC(O)COCC1CC=CCC1 (centres undefined) | 77.8% (active) | –
Cc1ccc(/C=C/C(=O)Nc2cc(S(=O)(=O)N3CCCCCC3)ccc2OCC(F)(F)F)o1 | -0.3% (inactive) | –
CN(C(=O)c1c(Cl)cnn1C)C12CC3CC(CC(C3)C1)C2 | 86.8% (active) | 75
CCOC(OCC)c1ccc(/C=C\c2nccc(N)n2)cc1 | -16.6% (inactive) | –
CC(=O)Cn1cnc2c(cnn2-c2ccccc2)c1=O | -4.8% (inactive) | –
COc1ccc(CCN(C)C(=O)C2CCCN(Cc3ccc(OC)c(OC)c3)C2)cc1OC (centres undefined) | 11.9% (inactive) and 7% (inactive) | –
O=C1CCC(C(=O)N2CCCCO2)CN1Cc1cccc(C(F)(F)F)c1 (centres undefined) | 4.6% (inactive) | –
Cc1ccc(CCCOC(=O)C[N+]2(C)CCCCC2)cc1 | 50.6% (active) | –
CC(NC(=O)COc1cccnc1[N+](=O)[O-])c1ccc(Cl)cc1Cl (centres undefined) | 0.4% (inactive) | –
NC(=O)c1c(NC(=O)CSc2nnc(-c3ccco3)n2N)sc2c1CCCC2 | 43.3% (active) | 90.6
O=C(NC(Cc1ccc(O)cc1)C(=O)O)/C(=C/c1ccccc1)NC(=O)c1ccccc1 (centres undefined) | 2.8% (inactive) | –
COc1ccc(-c2ocnc2C(=O)Nc2ccc3c(c2)CCC3)cc1 | 5.3% (inactive) | –
C=CCn1c(=O)c(C(=O)NCc2ccc3c(c2)OCO3)c(O)c2ccccc21 | -7.7% (inactive) | –
O=C(c1ccco1)N1CCN(Cc2cccc(C(F)(F)F)c2)CC1 | 6.5% (inactive) | –
O=C(N/N=C/c1ccc(OCc2ccccc2)cc1)c1ccc(O)cc1 | -15.7% (inactive) | –
Cc1ccccc1NC(=O)CN1C(=O)N/C(=C\c2cccn2-c2cccc(C(=O)O)c2)C1=O | 82.4% (inactive) | 24.9
C=CCNc1nnc(SCC(=O)N2CCCCC2)c2ccccc12 | 116% (active) | 56.4
Cc1cccc(N2CCN(C(=O)/C=C/c3ccco3)CC2)c1C | -10.7% (active) | 96.7
CCc1nnc(NC(=O)CCC(=O)N2CCN(c3cc(C)ccc3C)CC2)s1 | 11.5% (inactive) | –
